{
  "source": "the supplement of paper PMC9262897",
  "about": "“Low-cost anti-mycobacterial drug discovery using engineered E. coli” (Nature Communications, 2022)",
  "note": "Where a name gives a salt, the structure may show the parent alone. ± gives the standard deviation of the averaged measurements.",
  "data": [
    {"system": "E. coli TESEC Mtb Asd", "assay": "growth (OD600 after 10 h); higher = more growth (less inhibition)", "settings": "arabinose induction (level): Low; compound 0.1 mM; raw OD600 reference: median of DMSO wells 0.417, cell-free background 0.041", "protocol": "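TESEC E. coli strains in which the native enzyme is deleted and replaced by arabinose-inducible Mtb Asd, DapB, CysH or TrpD, each grown in its selective medium. Strains were screened against the Prestwick library at 0.1 mM and 1% DMSO in 384-well format at low and high arabinose induction. Growth is read as OD600 after 10 h in triplicate.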", "values": [
      {"compound": "CN1CCc2c(c3ccccc3n2Cc2ccccc2)C1", "note": "[Mebhydroline 1,5-naphtalenedisulfonate]", "growth": "0.278 ± 0.055"},
      {"compound": "C[C@@H](O[C@H]1OCCN(Cc2n[nH]c(=O)[nH]2)[C@H]1c1ccc(F)cc1)c1cc(C(F)(F)F)cc(C(F)(F)F)c1", "note": "[Aprepitant]", "growth": "0.0731 ± 0.019"},
      {"compound": "COc1cccc(N(C)C(=S)Oc2ccc3c(c2)CCCC3)n1", "note": "[Liranaftate]", "growth": "0.426 ± 0.045"},
      {"compound": "Oc1c(Cl)cc(Cl)c(Cl)c1Cc1c(O)c(Cl)cc(Cl)c1Cl", "note": "[Hexachlorophene]", "growth": "0.0553 ± 0.004"},
      {"compound": "CC1(C)S[C@@H]2[C@H](NC(=O)[C@H](N)c3ccccc3)C(=O)N2[C@H]1C(=O)O", "note": "[Ampicillin trihydrate]", "growth": "0.394 ± 0.066"},
      {"compound": "CCC(=O)O[C@]1(C(=O)SCF)[C@H](C)C[C@H]2[C@@H]3C[C@H](F)C4=CC(=O)C=C[C@]4(C)[C@@]3(F)[C@@H](O)C[C@@]21C", "note": "[Fluticasone propionate]", "growth": "0.36 ± 0.046"},
      {"compound": "CCCC(=O)Nc1ccc(OCC(O)CNC(C)C)c(C(C)=O)c1", "note": "(configuration not stated) [Acebutolol hydrochloride]", "growth": "0.413 ± 0.007"},
      {"compound": "CC(C)(C)NC[C@H](O)COc1cccc2c1CCCC2=O", "note": "[(-) -Levobunolol hydrochloride]", "growth": "0.428 ± 0.059"},
      {"compound": "COC(=O)CCc1ccc(OCC(O)CNC(C)C)cc1", "note": "(configuration not stated) [Esmolol hydrochloride]", "growth": "0.432 ± 0.022"},
      {"compound": "O=c1[nH]cnc2c1ncn2[C@H]1CC[C@@H](CO)O1", "note": "[Didanosine]", "growth": "0.165 ± 0.013"},
      {"compound": "C[C@@H]1CCC[C@H](C)N1NC(=O)c1ccc(Cl)c(S(N)(=O)=O)c1", "note": "[Clopamide]", "growth": "0.354 ± 0.031"},
      {"compound": "CCCc1nn(C)c2c(=O)[nH]c(-c3cc(S(=O)(=O)N4CCN(C)CC4)ccc3OCC)nc12", "note": "[Sildenafil]", "growth": "0.399 ± 0.035"}
    ]}
  ]
}
